In PubChem BioAssay AID602 (SRMLSC, 2007):
In all, about 85,000 compounds went through this assay and about 35 (0.04%) were called active.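 Rule for the calls: active = viability drop by adding the cancer drug above about 55%, with treated viability meeting a 40% cutoff (limit read from the data); inactive = the rest, inconclusive results apart.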 This excerpt belongs to a sample that is enriched for actives.

Assay: MRP1 drug-resistance reversers in H69AR cells – cell-based, doxorubicin co-treatment, primary screen (AID 602);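 for differential viability (reversal): larger differential means the compound sensitizes cells more to doxorubicin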
Conditions: CellTiter-Glo, 72 h, at 10 µM; for differential viability (reversal): stronger effect = higher value
[1] = H69AR cells + 2 uM doxorubicin, measured here: viability with 2 uM doxorubicin, stronger effect = lower value
[2] = H69AR cells, measured here: cytotoxicity without doxorubicin

| SMILES | differential viability (reversal) (H69AR cells + 2 uM doxorubicin) | viability [1] | viability [2] |
| --- | --- | --- | --- |
| Cc1ccc(F)c(NC(=O)CCc2ccccc2)c1 | 2.31% (inactive) | 95.5% | 97.8% |
| CCC(=O)NC(Nc1cc(C)ccn1)(C(F)(F)F)C(F)(F)F | 7.06% (inactive) | 92% | 99% |
| O=C(Nc1nnc(SCc2ccccc2)s1)c1ccco1 | 5.76% (inactive) | 90.2% | 96% |
| COCCn1c(=S)[nH]c2cc(C(=O)NCCc3ccc(OC)c(OC)c3)ccc2c1=O | 2.26% (inactive) | 75.8% | 78.1% |
| Cc1cc2nnc(SCC(=O)N3CCN(c4ccccc4)CC3)n2c(N)n1 | -1.47% (inactive) | 65.8% | 64.4% |
| Cc1ccccc1N1CCN(CCCOc2ccc3c(C)cc(=O)oc3c2)CC1 | -14.1% (inactive) | 72.8% | 58.7% |
| Cc1nnc(OCC(=O)NCCC2=CCCCC2)c2ccccc12 | -0.56% (inactive) | 101% | 101% |
| Cc1ccc(N(CC(=O)Nc2cc(C)cc(C)c2)S(=O)(=O)c2cccc3nonc23)cc1 | -3.92% (inactive) | 101% | 96.6% |
| CCN(CC(=O)Nc1ccccc1OC)C(=O)Cn1cnc2ccccc2c1=O | 8.46% (inactive) | 84.2% | 92.7% |
| CCOc1cc2[nH]c(=S)n(CCN3CCCCC3C)c(=O)c2cc1OCC (centres undefined) | 3.92% (inactive) | 78.5% | 82.5% |
| Oc1ccccc1CNc1ncc(Br)cc1Br | -9.74% (inactive) | 83.2% | 73.5% |
| COc1ccc(-c2cc(C(F)(F)F)nc(NCc3cccnc3)n2)cc1 | 1.23% (inactive) | 91.7% | 92.9% |
| COc1ccc(-n2c(C)csc2=S)cc1 | -2.75% (inactive) | 89.3% | 86.6% |
| COc1ccc(C(C#N)N2N=C(C)CC2(C)C)cc1 (centres undefined) | 15.2% (inactive) | 89.1% | 104% |
| Cc1cnc(NC(=O)C2CCCC2)s1 | -2.44% (inactive) | 100% | 97.7% |
| Nn1c(SCC(=O)NC2CCCC2)nnc1-c1ccccc1F | 13.3% (inactive) | 88.7% | 102% |
| Cc1cc(C(=O)Nc2ccccc2N2CCOCC2)c2ccccc2n1 | -7.84% (inactive) | 75.7% | 67.9% |
| CCn1nccc1C(=O)Nc1ccc(Cl)c(Cl)c1 | 8.65% (inactive) | 68.4% | 77% |
| Cc1cc(C)n(-c2nnc(C)n2NC(=O)c2cccc(Cl)c2)n1 | -4.55% (inactive) | 92.7% | 88.1% |
| CCN(CC)CCn1c(=S)[nH]c2ncccc2c1=O | 12.4% (inactive) | 88.8% | 101% |
| CCN1C(=O)/C(=C2/Sc3ccc(OC)cc3N2C)SC1=Nc1ccc(C)cc1 | -4.5% (inactive) | 70.6% | 66.1% |
| CCOc1cc(C(=O)Nc2c(C)ccc3nsnc23)cc(OCC)c1OCC | -5.65% (inactive) | 84% | 78.3% |
| Cc1ccc(S(=O)(=O)N2CCN(S(=O)(=O)N3CCOCC3)CC2)cc1 | 3.28% (inactive) | 89.8% | 93.1% |
| CCCc1nc2sc3c(c2c(=O)n1NC(=O)CCCl)CCCC3 | 11.4% (inactive) | 24.6% | 36% |

| SMILES | differential viability (reversal) (H69AR cells + 2 uM doxorubicin) | viability [1] | viability [2] |
| --- | --- | --- | --- |
| Cc1ccc(C(=O)N/N=C/c2sc(=O)n(Cc3cccc(C(=O)O)c3)c2Cl)cc1 | -5.62% (inactive) | 92.7% | 87.1% |
| COC(=O)c1sccc1NC(=O)CCC1CCCC1 | 11.8% (inactive) | 81.7% | 93.5% |
| N=c1c2c3c(sc2nc2n1CCCCC2)CCCC3 | 9.08% (inactive) | 75.2% | 84.3% |
| CC(=O)Nc1ccc(N2C(=O)CCC2=O)cc1C | -10.5% (inactive) | 86.7% | 76.2% |
| CC(c1ccccn1)N(CCN(C)C)C(=S)Nc1ccccc1F (centres undefined) | 16.9% (inactive) | 100% | 117% |
| CCC(C)(C)n1nnnc1CN1CCN(c2nc3ccc(C)cc3cc2C#N)CC1 | 0.16% (inactive) | 81.3% | 81.4% |
| COc1ccc(N2CCN(C(=O)CCc3nc(-c4ccc(C)cc4)no3)CC2)cc1 | 16.8% (inactive) | 81.6% | 98.4% |
| COCCn1c(C)cc(C2=NNC(=Nc3ccc(F)cc3)SC2)c1C | -17.5% (inactive) | 106% | 88.2% |
| O=C(NCc1cccnc1)Nc1ccccc1F | -0.98% (inactive) | 99.8% | 98.8% |
| COc1ccc(CCNS(=O)(=O)c2ccc(Cl)s2)cc1OC | 13.7% (inactive) | 79.3% | 93% |
| Cc1cccc(OCCCC(=O)Nc2ccc(S(=O)(=O)N3CCCC3)cc2)c1 | 6.98% (inactive) | 82.2% | 89.2% |
| O=S(=O)(Cc1cc(Sc2ccccc2)nc(-c2ccccc2)n1)c1ccccc1 | -7.14% (inactive) | 91.4% | 84.3% |
| CCOC(=O)C1C(=O)NCC1c1ccccc1 (centres undefined) | 1.49% (inactive) | 98.4% | 99.9% |
| Cc1ccc(Nc2nnc(SCc3ccccc3)s2)cc1 | 25.2% (inactive) | 73% | 98.2% |
| CC(=O)c1ccc2c(c1)c1ccccc1n2CC(C)C | -0.04% (inactive) | 73.3% | 73.2% |
| CCCC(=O)C1CCN(Cc2ccccc2)CC1 | 1.73% (inactive) | 91.3% | 93% |
| CCCCC(C(=O)OCC(=O)c1ccc(OC)cc1)N1C(=O)c2ccccc2C1=O (centres undefined) | -8.79% (inactive) | 104% | 95% |
| COc1ccc(-n2nc(C(=O)NCC(=O)Nc3cccc(C)n3)c3ccccc3c2=O)cc1 | -0.23% (inactive) | 74.5% | 74.2% |
| COc1ccc(NC(=O)Nc2ccc3nc(C)c(C)nc3c2)cc1 | 5.42% (inactive) | 85.3% | 90.7% |
| Cn1c(=O)c2c(SCC(=O)N3CCOCC3)nc(C3CC3)nc2n(C)c1=O | -2.72% (inactive) | 84.5% | 81.8% |
| Cc1nc2ccccc2n1C(=O)N1CCOCC1 | -2.57% (inactive) | 85.1% | 82.5% |
| CC(C)CC(N=C1NC(C)(C)Cc2ccccc21)C(=O)O (centres undefined) | 9.71% (inactive) | 98.6% | 108% |
| Cc1[nH]n(-c2cccc(Cl)c2)c(=O)c1/C=N/n1c(C)nc2ccccc2c1=O | -32.9% (inactive) | 62% | 29.1% |
| Cc1ccc(-n2c(SCC(=O)NCc3ccc4c(c3)OCO4)nnc2-c2cccnc2)c(C)c1 | -22.4% (inactive) | 57.5% | 35.1% |
